Autofluor counter = compound fluorescence in toxin protease inhibitor counterscreen. compound autofluorescence counterscreen, microsphere flow cytometry; active compounds read high. fluorescence intensity (no concentration beside the values). actives 3.1% (n = 360,000). AID 624483; in the data active means fluorescence intensity above about 16000; inconclusive means no clear call, values can overlap the other calls
BoNT A protease = blocks Botulinum neurotoxin A light chain protease | multiplex microsphere protease substrate cleavage, flow cytometry | inhibition, % at 10 µM | actives 0.17% (n = 360,000)
Anthrax LF inh2 = anthrax lethal factor protease inhibition; P15917; multiplex microsphere protease cleavage assay, LF; inhibition, % at 10 µM; AID 588501; actives 0.12% (n = 360,000)
BoNT-F LC inh = inhibitors of Botulinum neurotoxin F light chain protease; Multiplex microsphere protease cleavage assay, flow cytometry; inhibition, % at 10 µM; actives 0.22% (n = 360,000); in the data active means inhibition above about 35%, passing the limit was not always enough; inconclusive means no clear call, values can overlap the other calls
Large screens that a line does not name were inactive. Rows were chosen to be rich in hits. Some 3.5% of all compounds tested hit in one or more screens of this group. Unless noted, no stated cut-off is given here; in the data, active means inhibition above about 30%; inconclusive means no clear call, values can overlap the other calls; inactive means below that.

Cc1cc(OC(=O)CCCNC(=O)OC(C)(C)C)c2c3c(c(=O)oc2c1)CCC3	none
COCCOCCOCCC(=O)NC1CC2CCC1(C)C2(C)C (configuration not stated)	Autofluor counter 21940
CN1CCN(CCCNC(=O)c2nnc(Cc3c(F)cccc3Cl)o2)CC1	Autofluor counter 18850
CCOc1ccc(NC(=S)NCc2ccc3[nH]c(C)cc3c2)cc1	none
CC(C)c1ccc(NC(=O)COC(=O)Cn2cnc3c2c(=O)n(C)c(=O)n3C)cc1	none
Cc1nc(Cl)sc1C(=O)Nc1cccc(C(F)(F)F)c1	none
CC(C)OC(=O)c1cc(C(=O)c2cc(F)ccc2O)coc1=N	Autofluor counter 16808
COC(=O)c1ccc(CSc2nc(C)nc3sc(C)c(C)c23)o1	Autofluor counter 22019
[N-]=[N+]=NC(c1ccccc1)C(NC(=O)c1cc(C(F)(F)F)cc(C(F)(F)F)c1)c1ccccc1 (configuration not stated)	none
CCNC(=O)c1cc2c(c(-c3cccc(-c4ccccc4F)c3)n1)[C@@H](CCO)N(C(=O)CC)C2	none
CC1=CC(C)(C)N(C(=O)CSc2nnc(N)s2)c2cc(C)c(C)cc21	Autofluor counter 23062
CCOc1cc2[nH]c(=S)n(CCOC)c(=O)c2cc1OCC	Autofluor counter 22228
O=C(O)Cn1ccc2cc(S(=O)(=O)N3CCCCC3)ccc21	none
CN1CCN(c2cc(CNC[C@H]3O[C@@H](n4cnc5c(=O)[nH]c(N)nc54)[C@H](O)[C@@H]3O)ccc2F)CC1	none
Cc1cccc(C)c1OCC(O)CNC(C)C (configuration not stated)	none
O=C(Nc1ccccc1C(F)(F)F)C1CC(=O)N(c2ccccc2F)C1 (configuration not stated)	Autofluor counter 21214
CCc1cccc(NC(=O)COC(=O)C2COc3ccccc3O2)c1 (configuration not stated)	none
O=S(=O)(N1CCCCCC1)N1CCN(S(=O)(=O)N2CCCCC2)CC1	Autofluor counter 19718
O=C1c2ccccc2C(c2nnnn2-c2ccc3c(c2)OCCO3)N1Cc1cccc(F)c1 (configuration not stated)	none
CC(=O)Nc1ccc(NC(=O)COC(=O)c2c(C)nn(-c3ccccc3)c2C)cc1	none
CCC(=O)N1CCc2cc(S(=O)(=O)NCCC(=O)N3CC=C(c4ccccc4)CC3)ccc21	Autofluor counter 22498
COc1cccc(NC(=S)NCc2ccc3c(c2)cc(C)n3C)c1	BoNT A protease 53.6
COc1cc2nc(/C=C/c3cc(OC)c(OC)c(OC)c3)sc2cc1SC	BoNT A protease 54
Nc1ccccc1-c1nc2ccccc2[nH]1	Autofluor counter 22286
O=C(CN1C(=O)c2ccccc2S1(=O)=O)N1CCOCC1	Autofluor counter 20391
CCNC(=S)NNC(=O)c1cc(-c2cccc(OCC)c2)nc2ccccc12	none
O=C(CSc1ncccn1)n1c2c(c3ccccc31)CCCC2	Autofluor counter 18875
Fc1ccc(N2CCN(c3ccc4c(C(F)(F)F)cc(C(F)(F)F)nc4n3)CC2)cc1	Autofluor counter 21176
COC(=O)/C=c1\sc2n(c1=O)C(C)=CC(C)(C)N=2	Autofluor counter 19740
O=C(Nc1ccc(Cl)c(Cl)c1)c1ccccc1	none
CC(=O)c1c(C(C)=O)c(C)n(-c2nc(-c3ccc(Br)cc3)c(C)s2)c1C	Autofluor counter 17033
O=C(Nc1ccc2c(c1)CCCN2C(=O)c1cccs1)c1c(F)cccc1Cl	none
O=C(Nc1ccccc1NC(=O)c1ccco1)c1ccco1	Autofluor counter 22408
CCOC(=O)c1c(NC(=O)C(C)Sc2cccc[n+]2[O-])sc2c1CCN(Cc1ccccc1)C2 (configuration not stated)	BoNT A protease 45
C=CCn1c(COc2ccccc2-c2ccccc2)nnc1SCC(=O)NC(=O)NCc1ccco1	Autofluor counter 21241
CCOC(=O)[C@]12CCCC=C1N(Cc1ccco1)C(=O)[C@H](CC(=O)N1CCSCC1)C2	none
O=C(CNC(=O)c1ccco1)OCc1c(F)cccc1Cl	Autofluor counter 20975, BoNT A protease inconclusive
COc1ccc(S(=O)(=O)N2CCCCC2)cc1NC(=O)C1CC1(Cl)Cl (configuration not stated)	none
Cc1ccc(S(=O)(=O)c2nc(Nc3ccccc3N3CCOCC3)sc2Cl)cc1	Autofluor counter 16143
O=C(Nc1ccc(N2CCOCC2)cc1)Nc1ccc(Cl)c(Cl)c1	Autofluor counter 17169
COC(=O)CSc1nnc(Cc2ccccc2)n1-c1ccc(C)cc1	none
NS(=O)(=O)c1ccc(CCNc2nc(CN3CCCCC3)nc3sc4c(c23)CCC4)cc1	Autofluor counter 21682
CCOc1cc(S(=O)(=O)NCc2ccc(OC)cc2)c(OCC)cc1-n1cnnn1	Autofluor counter 23322, BoNT A protease inconclusive
CCCS(=O)(=O)NC(=O)C1(C)CCCN(C(=O)CSc2ccccc2)C1 (configuration not stated)	none
COCCn1cc(C(=O)N2CCCC(C)C2)c2c3ccccc3n(C)c2c1=O (configuration not stated)	none
CCOc1ccccc1C(=O)OCC(=O)Nc1ncc(C(F)(F)F)cc1Cl	Autofluor counter 21522
Cc1ccc(CNC(=O)C2CC(=O)OC23CCCC3)c(C)c1 (configuration not stated)	Autofluor counter 16440
CCCC(=O)N1CCCC(c2nc(-c3cccc(OC)c3)no2)C1 (configuration not stated)	none
Cc1cc(C)n(CC(C)NCc2cn[nH]c2-c2ccc(C)c(C)c2)n1 (configuration not stated)	Autofluor counter 28071
CCN(CC)S(=O)(=O)c1cccc(C(=O)Nc2ccc(S(=O)(=O)NC3=NCCCCC3)cc2)c1	none
COc1cc(S(=O)(=O)N2CCN(c3ccccc3)CC2)ccc1Cl	none
COCCn1c(Cc2ccccc2)nnc1SCC(=O)N1CCOCC1	none
COc1cc2ccccc2nn1	none
CCCCCCCCN1C(=O)[C@H](CC(=O)NCc2ccc(OC)c(OC)c2)C[C@@]2(C(=O)OCC)CCCC=C12	none
O=C(c1ccc(Cl)c(Cl)c1)c1cnc(Nc2ccccc2)s1	Autofluor counter 16510
CCN(CCCNC(=O)c1c(C)cc(=O)oc1C)c1cccc(C)c1	Autofluor counter 22991
Cc1ccc(C(=O)Nc2cccc(N3C(=O)C4CCC(C)CC4C3=O)c2)cc1 (configuration not stated)	none
O=C(/C=N/O)Nc1ccccc1C(=O)O	Autofluor counter 22836
CN(C1=NS(=O)(=O)N=C(N(C)c2ccccc2)O1)c1ccccc1	none
COc1ccc(CN(C)C[C@@H]2OCCCC[C@H](C)Oc3ccc(NC(=O)Nc4ccc(F)cc4)cc3C(=O)N([C@H](C)CO)C[C@H]2C)cc1	none
O=C(NCC(F)(F)F)c1cc2c(c(-c3cccc(-c4ccccc4F)c3)n1)[C@@H](CCO)N(C(=O)CC1CC1)C2	none
Nn1c(SCC(=O)Nc2cccc(F)c2)nnc1C1CCCCC1	Autofluor counter 22029
O=C(/C=C/c1ccc(F)cc1)NCCC1=CCCCC1	Autofluor counter 23985
O=C(CSc1nc2cc(Cl)ccc2s1)c1cc2ccccc2o1	Autofluor counter 19577
